Results published in paper PMC4336329 (PLoS ONE, 2015).
The campaign covered roughly 310,000 compounds. About 14,000 (4.5%) showed an effect of 50% or more. The effect is printed as a negative number. The entries come from a sample that favours strong results as a whole.

These molecules were tested against human ether-à-go-go-related gene (hERG) potassium channel (human, UniProt Q12809) (assay: primary screen, population patch clamp on CHO cells stably expressing hERG; higher = less effect of the substance).
Experimental: Briefly, Chinese hamster ovary (CHO) cells stably expressing the hERG channel were dislodged from tissue culture flasks and dispensed into PPC plates. […] During the recording, background leak currents were estimated by a 100 ms step to -80 mV from an initial holding potential of -70 mV and subtracted from the subsequent current measurement. The campaign was conducted in two phases using slight differences in recording protocol. In the first phase, the initial voltage pulse used a 100 ms step to -30 mV from a holding potential of -70 mV, a 2 s conditioning step to +25 mV, and a 2 s test step to -30 mV. During the second phase of the screen, the potential during the conditioning step was raised to +45 mV. In both phases of the campaign, a secondary voltage pulse was applied using the same parameters as the second phase initial pulse. The initial and secondary pulses were applied in the absence of compound, and upon application of 1 μM and 10 μM test concentrations. […]
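Also: peak tail current of the secondary pulse compared with the same well before compound.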

human ether-à-go-go-related gene (hERG) potassium channel, sequence (Q12809 whole entry, looked up): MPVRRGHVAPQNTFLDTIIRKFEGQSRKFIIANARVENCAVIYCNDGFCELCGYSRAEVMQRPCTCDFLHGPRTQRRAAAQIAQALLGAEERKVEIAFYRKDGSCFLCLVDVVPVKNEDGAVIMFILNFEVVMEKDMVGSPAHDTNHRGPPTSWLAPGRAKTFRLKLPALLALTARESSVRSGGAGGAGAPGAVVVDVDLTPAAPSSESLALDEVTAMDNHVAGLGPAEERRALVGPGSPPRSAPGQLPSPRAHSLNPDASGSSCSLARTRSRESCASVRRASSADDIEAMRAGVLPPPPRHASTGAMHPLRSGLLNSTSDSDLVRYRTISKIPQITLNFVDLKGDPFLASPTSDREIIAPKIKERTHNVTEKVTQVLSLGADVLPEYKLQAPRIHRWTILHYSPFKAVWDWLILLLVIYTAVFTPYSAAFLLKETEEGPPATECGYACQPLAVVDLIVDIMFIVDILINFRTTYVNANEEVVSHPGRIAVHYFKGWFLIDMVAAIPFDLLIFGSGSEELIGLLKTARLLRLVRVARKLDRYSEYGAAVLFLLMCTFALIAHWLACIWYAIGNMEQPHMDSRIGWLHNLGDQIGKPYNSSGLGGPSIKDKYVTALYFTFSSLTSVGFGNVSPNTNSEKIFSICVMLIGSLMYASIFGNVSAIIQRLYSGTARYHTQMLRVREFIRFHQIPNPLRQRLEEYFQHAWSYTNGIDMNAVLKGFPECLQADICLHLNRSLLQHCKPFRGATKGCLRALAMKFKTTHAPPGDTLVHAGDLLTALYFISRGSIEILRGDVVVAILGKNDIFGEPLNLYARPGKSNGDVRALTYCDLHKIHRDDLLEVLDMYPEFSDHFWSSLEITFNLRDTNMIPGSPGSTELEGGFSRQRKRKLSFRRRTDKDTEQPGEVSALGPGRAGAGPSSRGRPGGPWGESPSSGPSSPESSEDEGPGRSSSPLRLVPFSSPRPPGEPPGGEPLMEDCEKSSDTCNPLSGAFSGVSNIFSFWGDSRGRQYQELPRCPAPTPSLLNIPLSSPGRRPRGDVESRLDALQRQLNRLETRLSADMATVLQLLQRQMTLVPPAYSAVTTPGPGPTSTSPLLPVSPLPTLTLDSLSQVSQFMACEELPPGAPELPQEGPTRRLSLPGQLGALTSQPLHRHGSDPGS

| SMILES | hERG current change (%, negative = inhibition) at 10uM [%] |
| --- | --- |
| N#C/C(=C\c1c[nH]c2ccccc12)c1nnc2n1CCCCC2 | -29.5 |
| Cc1cccc(Cn2c(N3CCc4ccccc4C3)nc3c2c(=O)[nH]c(=O)n3C)c1 | -4.89 |
| COc1ccc(C2=NS(=O)(=O)N(C)C(C(=O)NCc3ccccn3)=C2)cc1OC | -4.15 |
| CC(C(=O)N=c1sc2ccccc2n1C)N1C(=O)C2CC=CCC2C1=O (centres unmarked) | -40.2 |
| O=[N+]([O-])c1ccc(CN2CCN(c3ccccc3)CC2)o1 | 9.7 |
| C=CCOc1ccc(CN(C)c2ccc(S(=O)(=O)N3CCN(C)CC3)cc2[N+](=O)[O-])cc1 | 6.82 |
| C/C(=N\NC(=O)c1cccc(S(=O)(=O)N2CCCC2)c1)c1ccc(C)cc1 | -50.4 |
| O=C(O)C(=O)O.S=C(NCCc1ccccc1)N1CCN(Cc2ccccc2)CC1 | 0.0203 |
| CCN(CC)CCCn1c(=S)[nH]c2ccccc2c1=O | -25.7 |
| COc1ccc(/C=C/CN2CCN(Cc3cccc(OC)c3)C(CCO)C2)cc1 (centres unmarked) | -51.9 |
| CCCNC(=O)C1(CC2CC(c3ccccc3)=NO2)CCN(C(=O)OC(C)(C)C)CC1 (centres unmarked) | -48.6 |
| O=C1C2CCCN2C(=O)N1CCN1CCN(c2ccccc2)CC1 (centres unmarked) | -8 |
| O=S(=O)(NCCC(c1ccc(F)cc1)c1ccco1)c1ccccc1 (centres unmarked) | -7.77 |
| COC(=O)c1ccc2c(c1)C(C)(C)C(/C=C/c1ccccc1O)=[N+]2C.[I-] | -69.5 |
| O=C(CN1CCN(C(=O)C2CC2)CC1)Nc1cc(C(F)(F)F)cc(C(F)(F)F)c1 | -54.4 |
| O=C(NNc1nc(-c2ccccc2)cs1)c1ccccc1 | 3.27 |
| Cc1ccccc1C1c2[nH]c3ccccc3c2CCN1Cc1cccn1-c1ncccn1 (centres unmarked) | -46.3 |
| CCOC(=O)CNC(=O)c1nn(-c2cccc(OC)c2)c(=O)c2ccccc12 | -22.9 |
| Cc1cc(CN(C)C(=O)c2ccc(OC3CCN(Cc4ccccn4)CC3)cc2)on1 | -37.7 |
| O=C(O)COc1cccc2nsnc12 | 4.42 |
| O=C(COc1ccc2ccccc2c1)N1CCN(C(=O)c2ccc([N+](=O)[O-])cc2)CC1 | -76.5 |
| O=C(CN1CCN(Cc2ccc(Cl)cc2)CC1)N/N=C/c1ccccc1F | -68.7 |
| CCn1c(-c2ccco2)n[nH]c1=S | 12 |

| SMILES | hERG current change (%, negative = inhibition) at 10uM [%] |
| --- | --- |
| Cn1c(NC(=O)c2ccccc2)c(-c2cccs2)c(=O)c2ccccc21 | 7.07 |
| COc1ccc(CCNc2nc(C)cc(C)n2)cc1OC.Cl | 17.4 |
| Cc1c(Cl)cccc1NC(=O)CN1CCC(C(O)(c2ccccc2)c2ccccc2)CC1 | -12.3 |
| COc1ccc(NC(=O)CN(C)C(=O)c2c(-c3c(F)cccc3Cl)noc2C)cc1 | -16.2 |
| C=CCNC(=O)c1c(N)n(-c2cccc(S(N)(=O)=O)c2)c2nc3ccccc3nc12 | -4.04 |
| O=C(c1ccc(Cl)cc1)N1CCC(C(=O)N2CCN(c3ncccn3)CC2)CC1 | -56.6 |
| CCOC(=O)C1(CCOc2ccccc2)CCN(CC2CC2)CC1 | -47.4 |
| Cc1nc(C)c(N)c(=O)[nH]1.Cl | 16.3 |
| CCOc1ccc(N2C=Nc3ccc(OCC)cc3C2)cc1 | -63.9 |
| Cn1cc(C2=C(c3ccc(Cl)cc3Cl)C(=O)NC2=O)c2ccccc21 | 33 |
| Cc1c(OCC(F)(F)F)ccnc1CSc1nc2ccccc2[nH]1 | 20.6 |
| O=C(N/N=C/c1ccc(O)c([N+](=O)[O-])c1)C1CC1(c1ccccc1)c1ccccc1 (centres unmarked) | -50.7 |
| O=C(/C=C/c1ccc([N+](=O)[O-])cc1)c1cccs1 | -23.4 |
| O=[N+]([O-])c1ccc(O)c(NC(=S)Nc2ccccc2)c1 | 23.9 |
| CCOc1cccc(C(=O)NC(=S)Nc2ccc(N3CCCC3)cc2)c1 | 10.8 |
| CC(=O)Nc1ccc(N(C(=O)Cc2c[nH]c3ccccc23)C(C(=O)NC2CCCCC2)c2ccco2)cc1 (centres unmarked) | -13.1 |
| CCN(CC)CCN(C(=O)Cn1nnc(-c2ccc(OC)c(OC)c2)n1)C(C(=O)NC1CCCC1)c1ccc(F)cc1 (centres unmarked) | -35.1 |
| O=C(c1ccccc1F)N1CCN(c2ccccn2)CC1 | 4.54 |
| Cc1ccnc(NC(=O)C2CCN(S(=O)(=O)c3ccc4c(c3)CC(C)N4C(=O)C3CCC3)CC2)c1 (centres unmarked) | -0.431 |
| Cl.Oc1cccc(C(O)CNCc2ccc(-c3ccccc3)cc2)c1 (centres unmarked) | -66 |
| Cc1cccc(Cn2c(N3CCN(C)CC3)nc3c2c(=O)[nH]c(=O)n3C)c1 | -50.7 |
| CC1CCCC(C)N1S(=O)(=O)c1ccc(NC(=O)c2ccccc2C(=O)N2CCOCC2)cc1 (centres unmarked) | -3.57 |
| CCN1CCN(c2ncnc3scc(-c4ccc(OC)cc4)c23)CC1 | -54.6 |

| SMILES | hERG current change (%, negative = inhibition) at 10uM [%] |
| --- | --- |
| COc1ccccc1C(=O)NCCCNc1ccc([N+](=O)[O-])cc1 | -19.2 |
| O=C(/C=C/c1ccc(Cl)c(Cl)c1)NCCCn1ccnc1 | -41.7 |
| CC(C)Cc1nnc(NC(=O)CCC(=O)N2CCN(c3ccccc3F)CC2)s1 | 17 |
| C/C(=N\NS(=O)(=O)c1ccc(C)c([N+](=O)[O-])c1)c1cc2ccccc2o1 | -9.98 |
| COC(=O)c1ccc(N2C(=O)C3CC(C)=C(C)CC3C2=O)cc1 (centres unmarked) | 3.73 |
| CC(C)=CCCC(C)CN1CCC(n2nccc2NC(=O)c2ccccc2)CC1 (centres unmarked) | -69.6 |
| Cc1ccc(OCCN2CCNCC2)c([N+](=O)[O-])c1.O=C(O)C(=O)O | -5.84 |
| COc1ccc(C(=O)C2CCCN(C(=O)Cc3c(C)noc3C)C2)cc1OC (centres unmarked) | -3.81 |
| Br.N=c1n(CC(=O)c2cccs2)c2ccccc2n1Cc1ccccc1 | -48 |
| C/C(=N\Nc1nccnc1Cl)c1ccc([N+](=O)[O-])cc1 | -4.09 |
| Cc1ccccc1CN1[C@@H]2c3ccccc3C[C@@H]2OCCS1(=O)=O | -3.4 |
| CC(c1nnc(Sc2nnnn2-c2ccccc2)n1-c1ccc(F)cc1)N(C)C (centres unmarked) | 3.57 |
| Cc1ccc(NC(=O)CCN2C(=O)c3cccc4cccc(c34)C2=O)cc1 | 9.71 |
| Cc1cc(NCCCN2CCOCC2)n2c(nc3ccccc32)c1C#N | -23.3 |
| S=C(Nc1ccc(Cl)cc1Cl)NC1CCN(Cc2ccccc2)CC1 | -2.76 |
| Cc1cc(C)c2sc(N(CCCN(C)C)C(=O)c3ccc(S(=O)(=O)N4CCCc5ccccc54)cc3)nc2c1.Cl | 0.702 |
| O=C(c1ccc([N+](=O)[O-])s1)N1CCN(c2cccc(Cl)c2)CC1 | -66.1 |
| CCN(CC)CCn1c2c(c(SCC(=O)Nc3nc4ccccc4s3)nc1=O)CCC2 | -58.3 |
| O=C(Nc1cccnc1)Nc1cc(Cl)cc(Cl)c1 | 6.81 |
| Cc1ccc(S(=O)(=O)N2CCN(CC(=O)N/N=C/c3ccc(Br)s3)CC2)cc1 | -49 |
| O=C(O)CC1S/C(=N\N=C2CCCCCC2)N(c2ccccc2)C1=O (centres unmarked) | 9.08 |
| CCOC(=O)C1CCCN(CC(O)COc2ccccc2C(C)=O)C1.Cl (centres unmarked) | -46.2 |
| Cc1nc(Cc2nnc(SCC(=O)N(C)c3ccccc3)o2)cs1 | 15.9 |

| SMILES | hERG current change (%, negative = inhibition) at 10uM [%] |
| --- | --- |
| O=c1c2ccccc2ncn1-c1ccc(Cl)c(Cl)c1 | -1.01 |
| CC(C)N1CCN(Cc2cccc3nonc23)CC1CCO (centres unmarked) | 1.05 |
| CC(C(=O)NC1C(=O)N2C(C(=O)O)=C(CSc3nnnn3C)CSC12)n1cc(Br)cn1 (centres unmarked) | 25.1 |
| CC(=O)c1c(C)[nH]c(C(=O)COC(=O)CNS(=O)(=O)c2ccccc2)c1C | -2.66 |
| Cc1ccc(N(CC(O)CN(C)C)S(=O)(=O)c2ccccc2)cc1.Cl (centres unmarked) | -68.1 |
| COC(=O)C1=NN(c2ccc(C)cc2)C2(S1)SC(C(C)=O)=C(C)N2c1ccccc1 (centres unmarked) | -10 |
| COC(=O)c1nc2cc3c(cc2c(C)c1C(=O)OC)OCO3 | 10.8 |
| O=C(O)CSCC(=O)N1CCN(c2ncnc3scc(-c4ccccc4)c23)CC1 | 25.4 |
| CCSc1ccc2cc(OC)ccc2[n+]1CC.[I-] | 10.8 |
| OC1/C(=C/c2ccccc2C(F)(F)F)N2CCC1CC2 (centres unmarked) | 9.66 |
| Cc1ccc(-n2nc3c(N4CCC(C(=O)N5CCN(C)CC5)CC4)nnc(C)c3c2C)cc1 | 11.9 |
| Cc1cccn2c(=O)c3cc(C#N)c(=NC(=O)c4cccs4)n(CC(C)C)c3nc12 | -11.5 |
| Cn1ccnc1COc1ccc(C=O)cc1 | 10.4 |
| COc1ccc(C2=Nn3c(nnc3-c3ccccn3)SC2)cc1OC | -34.3 |
| Cc1ccc(OCC(=O)N2CCCCCCC2)cc1 | 7.87 |
| Cn1c(N)c(C(=O)COC(=O)CSc2ccc(Cl)cc2)c(=O)n(C)c1=O | -61.2 |
| O=c1cc(CSc2nnc(COc3cccc4ccccc34)o2)c2ccccc2[nH]1 | 22.2 |
| Cc1ccc(NC(=S)N(CCN2CCOCC2)Cc2ccccc2F)cc1Cl | -12.3 |
| Cc1nc(NCc2cccnc2)c2c3c(sc2n1)CC(C)CC3 (centres unmarked) | -25.1 |
| O=C(c1ccc(Br)o1)N1CCN(c2ccc(F)cc2)CC1 | -45.6 |
